Measured values: the supplement of paper PMC6555819

Each sequence was assayed on THRa homodimer (NR concentration 90 nM) (assay: PBM binding z-score (relative to random genomic background probes); higher = stronger binding; sequences stand for … in GC…GCGATTGACAGCGTAGAATGAAGG).
Outline: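 On custom Agilent 4×180K arrays, double-stranded probes with 34-nt variable regions carried direct-repeat seeds, single-nucleotide variants, half-site ablations or random human genomic background. Ligand-free nuclear receptor dimers were applied for 1 h, and binding was read with antibodies against each partner (one per run). Binding z-scores come from regression-normalized fluorescence, with the random background probes as reference.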
CGTTCAAGGTCAAGGTCAGTGAAAGAGACTCGAA was tested, and the PBM binding z-score was 4.1. With ACTAGTTGGTCAGCCGAGGTCACACACAATTCGG the PBM binding z-score was 4.33. With AGTCAAAGTTCACTAGATAACGTAAGATTCAGCT the PBM binding z-score was -0.386. Work on ACTCGGAGAACAAAGGTCAGAGCTACGCCAGTGA yielded a PBM binding z-score of 0.0239. For CCTAGGTGGTCAGGAGGTCACACACCGGATATGA, the PBM binding z-score was 2.2. CCTTAAGGGTCACTGACAGGTTATAGCATTTGGA showed a PBM binding z-score of 0.468. TCGAGTAGGTTACCAATGGGGCATTCCGCTTTCT gave a PBM binding z-score of -0.631. Sequence TCTTGTAGATCAACGGTTAAGAAAGCCGAAGCCT has a PBM binding z-score of -0.541. With CCGACTGGGGCAGAAAGGTTACCATACCATCCGG the PBM binding z-score was -0.396. For GCTAGCAGGCCATTTGGGTTACTCAATGACGGGC, the PBM binding z-score was -0.64. With AGTCAAAGTTCATCTAGGGAACGTAAGATATGCT the PBM binding z-score was -0.658. CAAACTAGGTCACCGGATGGTCAAAGTCCGCATG was tested, and the PBM binding z-score was 1.85. Work on CCTCGGAGGCCAGAAGGTCAGAGCTGTCCGCTTT yielded a PBM binding z-score of 0.0524. CTCGAAAGGTCGGTTGAGGTGAGTGTACGGATAA was tested, and the PBM binding z-score was 1.78. TAGCCTAGGTCATGGTCCAGTATACCACGCGAAC was tested, and the PBM binding z-score was 1.75. CCTGCTAGGTCAATGGTCAGCTACAGCAGCTCGC gave a PBM binding z-score of 1. In the case of TCGAGTACGTTAGGGGCATTCAGAATGGCGTCGA, the PBM binding z-score is reported as -0.622. Work on TAGCCTAGGACATTGGGCCAGTATAGTACGCATC yielded a PBM binding z-score of -0.00513. CCTTACGGGTCACAAGGTTATAGCACGACGAGCG gave a PBM binding z-score of 0.935. For GTAACGAGGGCAAGTTGATAGCAGAGTTTGATGG, the PBM binding z-score was 0.0846. In the case of ACGTACGGGTCAACGAGGTTATAGCACGCGTATA, the PBM binding z-score is reported as 0.75. TCAAACAGGTGAAGGTAACTCAGGTACGCAGTCG was tested, and the PBM binding z-score was 0.12. CGAACTAGGTCAGAACTGGACAGTGAAGGATGAT gave a PBM binding z-score of -0.298. CCTACTGGTCCAAAGGTCATTGATTCCAATGCTC gave a PBM binding z-score of 1.49. CCGACTGGGGCAGAAAGGTTACCACACCATCCGG showed a PBM binding z-score of -0.368. CCTGCTAGGTCAATAGTCAGCTAAAGCAGCTCGC gave a PBM binding z-score of 0.258. With GCTAGCTGGCCATTTGGGTCACTCAATGACGGGC the PBM binding z-score was 0.32. Sequence TTACCAAGGGGAAGGTCGTTGATCCCTCTGTAGA has a PBM binding z-score of -0.636. Work on ACTATTAGTTGACTTAGGGCAACCCATACGACGC yielded a PBM binding z-score of 0.725. Sequence CAAACTAGGTCGCGAAAGGTCAAAGTCGAATGAC has a PBM binding z-score of 1.51. In the case of CCTAGCAGGCCAGTGTCACTCAAGCATTTCGCTT, the PBM binding z-score is reported as -0.656. Work on ACTTACGGGTCAACGAGGTTATAGGACGCGTATA yielded a PBM binding z-score of 1.19. With TCATATAGGTAAACAGGTGGAAGTCCGTAAGTTA the PBM binding z-score was 0.00908. With ATCGAAAGGTCGCGAGGTGAGTATACAGAAAGGC the PBM binding z-score was 0.86. Sequence CCCCGGAGGACAACAGGAGGTCAGAGCTGCCAGA has a PBM binding z-score of 1.39. Work on ACTTACGGGTCAACGAGGTTATAGTACGCGTATA yielded a PBM binding z-score of 1.34. Sequence TCGAGTAGGTTACCATTGGGGCATTCAGCTTTCT has a PBM binding z-score of -0.238. In the case of CCTTGTTGGTCAAGGTCACACACGCTATAGGTAC, the PBM binding z-score is reported as 4.1. In the case of CCTACTGGGCCACGAAAGGTCATTTATTCAGTGA, the PBM binding z-score is reported as 0.944. TCTTGTAGATCAAGAGAGGTTAAGAAAGTGCGCT was tested, and the PBM binding z-score was -0.932.
